Screening data (PubChem BioAssay)
Only some compounds are listed: those with a hit (about 3.5% of all), similar ones and a draw of the others.
Pf apPOL block – Pf-apPOL inhibitors, biochemical, fluorescence; Plasmodium falciparum apicoplast DNA polymerase (apPOL); Recombinant Pf-apPOL, molecular beacon fluorescence, 1.5 h; inhibition, % at 10 µM; 210,000 tested, 0.25% active; AID 1794808, 2022
mHTT-CaM PPI inh – mutant huntingtin-calmodulin interaction inhibitors – biochemical, AlphaScreen, primary screen; inhibition, % at 15 µM; 190,000 tested, 3.6% active; P42858; AlphaScreen His-mHTT/GST-CaM binding, luminescence; AID 1671202, 2021
Each line names hits and unclear results; the compound was inactive in the other large screens; ! = repeats disagree. No stated cut-off is given here; in the data, active means inhibition above about 50%; inactive means the rest.

O=C(Nc1cccc2cccnc12)C(=O)Nc1cccc2cccnc12	none
Cc1ccc(NC(=O)c2cccc3[nH]cc(CN4CCCC4)c23)cc1	none
CC1(C)c2ccccc2N(CC(N)=O)C12C=Cc1cc([N+](=O)[O-])ccc1O2 (stereo not drawn)	mHTT-CaM PPI inh 85.0
O=C(c1cccc(F)c1)N1CCN(c2nc(CN3CCCCC3)cs2)CC1	none
NC(=Nc1nc2ccccc2o1)NC(=O)c1ccco1	none
Cc1ccc(Cl)c2c1C(=O)c1ccccc1C2=O	none
O=C1C(=Cc2cc(Cl)cc3c2OCOC3)Oc2c1ccc(O)c2CN1CCOCC1	none
Cc1cc(C)c2ccc(C=O)nc2c1O	mHTT-CaM PPI inh 68.8
COc1ccccc1NC(=O)c1cnn(-c2ccccc2)c1NC(=O)c1cccc(F)c1	mHTT-CaM PPI inh 59!
O=C(CN1CCN(c2ccccn2)CC1)Nc1ccc(Cl)c(C(F)(F)F)c1	none
COc1ccc(Nc2nccc(C3CCCN(C(=O)c4ccc(C#N)cc4)C3)n2)cc1 (stereo not drawn)	none
O=[N+]([O-])c1c(Cl)cc(O)c2c1C1C=CCC1C(c1ccccc1)N2 (stereo not drawn)	mHTT-CaM PPI inh 75
O=C(Nc1ccccc1N1CCOCC1)c1ccc(-c2ccc(Cl)cc2)o1	none
COc1ccccc1-c1nc(C2CCCN(C(=O)c3ccnn3C)C2)no1 (stereo not drawn)	none
COc1cc(OC)c(CN2CCN(c3ccc([N+](=O)[O-])cc3)CC2)cc1Br	none
COc1ccccc1N1CCN(C(=O)c2nn(-c3ccc(F)cc3)c(=O)cc2OC)CC1	none
O=C(CN1CCC(COCc2ccccc2)CC1)NCc1ccco1	none
CC(=O)N(C)CC(=O)N1N=C(c2ccc(C)c(C)c2)CC1c1ccc(F)cc1 (stereo not drawn)	none
Oc1ccc2ccccc2c1C1Nc2cccc3cccc(c23)N1	mHTT-CaM PPI inh 88.9 (no result: Pf apPOL block)
Cc1ccc(Cl)cc1NC(=O)CC(NCCCOC(C)C)C(=O)O (stereo not drawn)	none
CC(C)(C)N=C1Nc2ccccc2CNC12CCN(C(=O)Cc1ccsc1)C2 (stereo not drawn)	mHTT-CaM PPI inh 61.8
COc1ccc(/C=C2/N=C(c3cccc(F)c3)OC2=O)c(OC)c1	none
O=C(Cn1nc(-c2ccc(Cl)cc2)c2ccccc2c1=O)Nc1ccc(Cl)cc1	none
CCCc1[nH]n(-c2ccc(F)cc2)c(=O)c1C=NC1CCCCCC1	none
Cc1nn2c(=O)/c(=C/c3ccc(-c4ccc(Cl)cc4)o3)sc2nc1=O	none
CC(=O)Nc1ccc(NC2=C(N3CCCCC3)C(=O)c3ccccc3C2=O)cc1	none
Clc1ccc(C2CC(c3ccccc3)Nc3nnnn32)c(Cl)c1 (stereo not drawn)	none
O=C(O)CSc1nc(SCC(=O)O)c2ccccc2n1	none
Cc1nc(NN)c2c3c(sc2n1)CCC3	none
CN(CC(=O)N1N=C(c2ccc(F)cc2)CC1c1ccc(F)cc1)C(=O)C1CC1 (stereo not drawn)	none
CC(=O)NC(c1ccco1)c1ccc2cccnc2c1O (stereo not drawn)	mHTT-CaM PPI inh 100
O=C(Cc1nc(-c2ccccn2)n[nH]1)NC1CC1	mHTT-CaM PPI inh 99.7
Cc1cc(O)ccc1N1C(=O)c2ccc([N+](=O)[O-])cc2C1=O	none
CC(C)N(C)C(=O)C1CC(=O)N(Cc2ccc(F)cc2)C1 (stereo not drawn)	none
Cc1c(C(c2ccco2)c2c(C)n(C)n(-c3ccccc3)c2=O)c(=O)n(-c2ccccc2)n1C	none
Cc1ccnc(Nc2nc(CC(=O)NCc3ccco3)cs2)c1	mHTT-CaM PPI inh 68
COc1ccc(C2C(C(=O)Nc3ccc(F)c(Cl)c3)CC(=O)N2c2ccc(OC)cc2)cc1 (stereo not drawn)	mHTT-CaM PPI inh 100
Cc1ccc(O)c2nc(/C=C/c3ccccc3N)ccc12	mHTT-CaM PPI inh 52.7
COC(=O)c1ccccc1NC(=O)CSc1ncnc2nc(C)ncc12	none
CC(C)(Oc1ccc(Cl)cc1)C(=O)Nc1ccncc1	none
CCCn1cc(S(=O)(=O)Nc2cccc(C)c2)c2cccnc21	none
CCCSc1nc2c(cnn2-c2ccc(C)c(C)c2)c(=O)[nH]1	none
CC(C)CC(=O)N1CCCC1c1nc2cc(-c3ccc(N(C)C)cc3)ccc2o1 (stereo not drawn)	mHTT-CaM PPI inh 87
CCn1nccc1C(=O)N(C)C12CC3CC(CC(C3)C1)C2	none
COc1ccc(-c2[nH]ncc2-c2ccc(Cl)cc2)c(O)c1	mHTT-CaM PPI inh 68.8
CCc1ccc(-c2csc(Nc3cccc(OC)c3)n2)cc1	mHTT-CaM PPI inh 67
